Results published in paper PMC7826789 (International Journal of Molecular Sciences, 2021).

Experiments:
Conditions in all cases: Compound Concentration (nM):1000
HIPK2 = test system: HIPK2
HIPK3 = test system: HIPK3
HIPK4 = test system: HIPK4
HPK1 = test system: T1, HPK1
T1 construct: gene MAP4K1

HUNK = test system: HUNK
ICK = test system: ICK
IGF1R = test system: IGF1R
IKK-alpha = test system: T2, IKK-alpha
T2 construct: gene CHUK

IKK-beta = test system: T3, IKK-beta
T3 construct: gene IKBKB

IKK-epsilon = test system: T4, IKK-epsilon
T4 construct: gene IKBKE
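Also: KINOMEscan scanMAX binding as percent activity remaining versus control; lower means stronger binding.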

Structure (SMILES)	Percent Control (HIPK2) [%]	Percent Control (HIPK3) [%]	Percent Control (HIPK4) [%]	Percent Control (HPK1) [%]	Percent Control (HUNK) [%]	Percent Control (ICK) [%]	Percent Control (IGF1R) [%]	Percent Control (IKK-alpha) [%]	Percent Control (IKK-beta) [%]	Percent Control (IKK-epsilon) [%]
O=C(Nc1n[nH]c2nc(-c3ccc(O)cc3)c(Br)cc12)C1CC1 [SB-725317]	36	30	100	86	100	1	100	100	100	84
NS(=O)(=O)c1ccc(N/N=C2\C(=O)Nc3ccc(-c4cnco4)cc32)cc1 [GW276655]	28	20	51	100	61	8.8	83	55	76	82
COc1ccc(COc2ccc(Cc3cnc(N)nc3N)cc2OC)cc1 [GW632580X]	94	100	100	100	72	99	91	94	100	86
COc1cccc(-c2c[nH]c3c(N/N=C/c4ccncc4)ncnc23)c1 [GW814408X]	53	27	59	70	73	33	100	87	100	100
CN(C)c1cc2c(Nc3ccc4c(cnn4Cc4ccccc4)c3)ncnc2cn1 [GW282974X]	90	100	79	100	100	90	100	92	100	76
Cc1cc(O)cc(C)c1/C=C/c1cncc(C(N)=O)c1 [GW435821X]	98	100	100	100	100	100	100	100	100	90
COC(=O)Nc1nc2ccc(Oc3ccc(NC(=O)Nc4cc(C(F)(F)F)ccc4F)cc3)cc2s1.Cl [GW693917A]	88	94	10	51	100	78	100	86	100	71
O=C1Nc2ccc(C(=O)c3ccco3)cc2C1=Cc1cc(Cl)c(O)c(Cl)c1 [GW406108X]	5.3	5.4	59	96	46	68	100	96	100	30
COc1cc(C=NNc2ncnc3c2cnn3-c2ccccc2)ccc1O [GW513184X]	91	75	67	100	58	91	100	100	100	100
NS(=O)(=O)c1ccc(Nc2ncc(-c3ccccc3)o2)cc1 [GW572399X]	72	75	100	100	92	89	100	90	100	78
COc1ccc2c(-c3ccnc(Nc4cccc(OC(F)(F)F)c4)n3)cnn2n1 [GW810372X]	0	2.3	29	83	88	24	100	83	100	62
COc1ccc2cc(-c3c(-c4ccncc4)nc(-c4ccc(S(C)(=O)=O)cc4C)n3C)ccc2c1 [SB-633825]	82	70	63	85	100	69	79	57	66	82
COc1cc(N2CCN(C(C)C)CC2)ccc1Nc1nc(Nc2ccc(F)cc2C(=O)NC[C@@H](O)CO)c2cc[nH]c2n1 [GSK1392956A]	23	44	1.4	86	83	100	9.8	100	97	78
COc1ccc2[nH]c3c4[nH]c5ccc(OC)cc5c4c4c(c3c2c1)C(=O)NC4=O [GW296115X]	64	44	70	90	91	89	97	89	87	48
CCS(=O)(=O)c1ccc(OC)c(Nc2ncc(-c3cccc(F)c3)o2)c1 [GW621970X]	87	79	74	100	100	100	100	100	100	98
C[C@@H](Oc1cc(-n2cnc3ccc(OC4CCN(C)CC4)cc32)sc1C(N)=O)c1ccccc1Cl [GSK579289A]	81	76	15	58	73	96	69	99	100	76
CC(C)COC(=O)c1ccc2c(c1)/C(=C/Nc1ccc(S(N)(=O)=O)cc1)C(=O)N2 [GW416981X]	75	63	100	48	100	44	100	69	100	16
CCn1c(-c2nonc2N)nc2c(C#CC(C)(C)O)nc(OCCNC)cc21.Cl [GSK949675]	75	47	100	100	89	100	100	91	98	73
COc1cc(/C=N/Nc2ncnc3[nH]ncc23)ccc1O [GW578748X]	19	16	85	80	100	75	100	14	33	81
NS(=O)(=O)c1ccc(N/N=C2\C(=O)Nc3ccc(Cl)cc32)cc1 [GW280670X]	100	90	100	88	100	94	100	100	100	72

Structure (SMILES)	Percent Control (HIPK2) [%]	Percent Control (HIPK3) [%]	Percent Control (HIPK4) [%]	Percent Control (HPK1) [%]	Percent Control (HUNK) [%]	Percent Control (ICK) [%]	Percent Control (IGF1R) [%]	Percent Control (IKK-alpha) [%]	Percent Control (IKK-beta) [%]	Percent Control (IKK-epsilon) [%]
NS(=O)(=O)c1ccc(N/N=C2\C(=O)Nc3ccc(C(=O)NCCc4c[nH]cn4)cc32)cc1 [GW300660X]	7.5	12	100	74	100	22	100	85	100	100
Cl.O=C(Nc1ccc(Oc2ccc3[nH]c(NC(=O)c4ccccc4)nc3c2)cc1)Nc1cc(C(F)(F)F)ccc1F [GW709042A]	98	100	13	75	90	100	100	75	100	86
COc1ccccc1-c1cc(/C=C2\C(=O)Nc3ncc(Br)cc32)cc(Br)c1O [GW442130X]	100	100	92	99	69	81	100	100	100	100
CN(C)CCNC(=O)Nc1ccc(N(C)c2ccnc(Nc3ccc(CS(C)(=O)=O)cc3)n2)cc1.Cl [GW830900A]	94	81	85	30	55	70	100	100	97	100
COc1cccc(-n2ncc3c(N/N=C/c4ccncc4)ncnc32)c1 [GW784752X]	33	23	54	100	95	64	100	98	94	100
CC1=C(C(=O)Nc2ccc3[nH]ncc3c2)C(c2ccc3ccccc3c2)CC(=O)N1 (stereo not shown) [GSK270822A]	76	79	100	87	91	84	85	69	72	87
Cl.O=C(Nc1ccc(Oc2ccc3[nH]c(NC(=O)c4ccco4)nc3c2)cc1)Nc1cc(C(F)(F)F)ccc1F [GW683134A]	100	100	16	44	63	100	100	24	88	100
C/C(Nc1ccc(S(N)(=O)=O)cc1)=C1/C(=O)Nc2ccccc21 [GW335962X]	93	97	84	100	100	92	95	92	100	63
Cl.O=C(O[C@H]1CN[C@H](C#Cc2cc3ncnc(Nc4ccc5c(cnn5Cc5ccccc5)c4)c3s2)C1)N1CCOCC1 [GSK200398A]	77	92	92	100	100	96	97	100	100	100
Nc1ncnc2occ(-c3ccc(NC(=O)Nc4cc(C(F)(F)F)ccc4F)cc3)c12 [GW770249X]	73	29	0	16	97	100	100	18	75	69
COc1cc2ncnc(Nc3ccc4c(cnn4Cc4ccccc4)c3)c2cc1OC.Cl [GW282449A]	100	100	100	100	92	100	100	100	100	100
CCc1ccc(Oc2nccc(-c3c(-c4ccc(F)cc4)ncn3C3CCNCC3)n2)cc1 [SB-242719]	92	100	100	54	86	100	97	99	100	56
NS(=O)(=O)c1ccc(N/N=C2\C(=O)Nc3ccc(C(=O)NCc4ccncc4)cc32)cc1 [GW300657X]	9.9	12	81	70	86	15	95	86	83	42
Cl.c1ccc(Cc2nc3ccc(Nc4ncnc5ccccc45)cc3[nH]2)cc1 [GR269666A]	100	100	100	98	100	100	100	100	100	100
CN1CCN(C(=O)c2ccc(NC(=O)Nc3ccc(N(C)c4ccnc(Nc5ccc(CS(C)(=O)=O)cc5)n4)cc3)cc2)CC1.Cl [GW830263A]	77	71	74	2.6	35	44	100	90	70	38
COc1cc2ncn(-c3cc(O[C@H](C)c4ccccc4Cl)c(C(N)=O)s3)c2cc1OC [GSK237701A]	84	93	99	26	100	91	97	83	92	81
CCS(=O)(=O)c1ccc(OC)c(Nc2ncc(-c3cccc(OC)c3)o2)c1 [GW580509X]	56	45	18	88	100	100	100	100	100	100
COc1cc(C)c(N(C)C(=O)CN(C)C)cc1Nc1nc(Nc2cccc(F)c2C(N)=O)c2cc[nH]c2n1 [GSK2219385]	100	100	100	100	100	89	7.7	100	100	61
CC1=C(C(=O)Nc2ccc3[nH]ncc3c2)C(c2ccc(Cl)c(Cl)c2)CC(=O)N1 (stereo not shown) [GSK299115A]	92	83	100	100	80	83	93	81	76	100
Cl.O=S1CCN(Cc2ccc(-c3ccc4ncnc(Nc5ccc(OCc6ccccc6)c(F)c5)c4c3)o2)CC1 [GW576924A]	100	97	100	95	100	100	100	100	94	100
